Experimental data published in PubChem BioAssay (Tox21).
Where “and” joins values, the source holds several entries; their conditions need not be identical. Equal values may be shown once. Records with an inconclusive call do not appear. The source holds several records for some structures; these can differ, active in one and inactive in another. Calls of active or inactive are those of the source. Unless noted, the call rests on the fitted dose curve; in most records, active means well fitted curve in the direction sought with a large enough effect in the repeat runs; inconclusive means weak or mixed curves; inactive means no such curve, though single readings can be large; an effect the other way counts as inactive or inconclusive.

Legend:
[1] = qHTS assay to identify small molecule antagonists of the glucocorticoid receptor (GR) signaling pathway - cell viability counter screen (AID 720693); further: nearly all actives have a fitted effect of over 55% in size
[2] = qHTS assay for identifying genotoxic compounds that show differential cytotoxicity against isogenic chicken DT40 cell lines with known DNA damage response pathways - wild type cell line (AID 743012); further: nearly all actives have a fitted effect of over 60% in size; further: potency means the concentration at half of the fitted maximal effect
Procedure, shortened: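 Endpoint: CellTiter-Glo luminescence, 30 min RT. Cells: wild type DT40, 300/well. Exposure: compounds in DMSO, 40 h, 37 C/5% CO2, after ~0.5 h pre-incubation.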

[3] = qHTS assay for identifying genotoxic compounds that show differential cytotoxicity against isogenic chicken DT40 cell lines with known DNA damage response pathways - Rev3 mutant cell line (AID 743014); further: nearly all actives have a fitted effect of over 55% in size; further: potency means the concentration at half of the fitted maximal effect
[4] = qHTS assay for identifying genotoxic compounds that show differential cytotoxicity against isogenic chicken DT40 cell lines with known DNA damage response pathways - Rad54/Ku70 mutant cell line (AID 743015); further: nearly all actives have a fitted effect of over 60% in size; further: potency means the concentration at half of the fitted maximal effect
[5] = qHTS assay to identify small molecule antagonists of the androgen receptor (AR) signaling pathway - cell viability counter screen (AID 743033; further: nearly all actives have a fitted effect of over 45% in size)
[6] = molecular target: Androgen receptor (Homo sapiens) (UniProt P10275); test: qHTS assay to identify small molecule antagonists of the androgen receptor (AR) signaling pathway (AID 743035; active means well fitted inhibition curve with a large enough effect in the signal ratio in the repeat runs, not every such curve was filed as active; the % refers to the signal ratio)
Androgen receptor (Homo sapiens), sequence (P10275 whole entry, looked up): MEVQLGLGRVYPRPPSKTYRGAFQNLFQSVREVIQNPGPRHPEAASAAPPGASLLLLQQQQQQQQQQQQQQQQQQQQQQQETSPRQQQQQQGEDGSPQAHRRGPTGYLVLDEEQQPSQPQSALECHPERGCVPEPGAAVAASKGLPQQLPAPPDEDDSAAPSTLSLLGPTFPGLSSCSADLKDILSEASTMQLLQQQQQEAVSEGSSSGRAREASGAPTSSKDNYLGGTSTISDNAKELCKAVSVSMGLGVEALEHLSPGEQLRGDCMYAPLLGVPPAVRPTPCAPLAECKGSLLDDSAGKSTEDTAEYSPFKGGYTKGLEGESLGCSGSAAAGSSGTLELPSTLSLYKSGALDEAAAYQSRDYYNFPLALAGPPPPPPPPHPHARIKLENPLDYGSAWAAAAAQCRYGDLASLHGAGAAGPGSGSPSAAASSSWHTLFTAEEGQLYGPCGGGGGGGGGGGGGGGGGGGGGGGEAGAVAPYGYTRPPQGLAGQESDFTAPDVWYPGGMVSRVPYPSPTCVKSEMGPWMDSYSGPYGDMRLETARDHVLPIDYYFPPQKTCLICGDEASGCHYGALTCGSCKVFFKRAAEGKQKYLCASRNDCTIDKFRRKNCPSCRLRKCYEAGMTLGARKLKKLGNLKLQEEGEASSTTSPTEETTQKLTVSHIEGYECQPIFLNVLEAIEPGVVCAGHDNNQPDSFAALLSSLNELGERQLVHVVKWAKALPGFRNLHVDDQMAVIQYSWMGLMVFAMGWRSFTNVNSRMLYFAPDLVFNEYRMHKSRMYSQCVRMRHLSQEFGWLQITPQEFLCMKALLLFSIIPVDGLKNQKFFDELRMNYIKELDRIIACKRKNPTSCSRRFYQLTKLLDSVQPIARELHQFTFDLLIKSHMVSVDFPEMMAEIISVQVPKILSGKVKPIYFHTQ
Procedure, shortened: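 R1881 agonist challenge of a HEK293 UAS-beta-lactamase AR reporter line in the presence of compound (16 h, 37C); signal taken as FRET fluorescence after 2 h with LiveBLAzer B/G substrate at room temperature.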

[7] = molecular target: Androgen receptor (Homo sapiens) (UniProt P10275); test: qHTS assay to identify small molecule agonists of the androgen receptor (AR) signaling pathway (AID 743036; active means well fitted activation curve with a large enough effect in the signal ratio in the repeat runs, with a control signal flat, not every such curve was filed as active; the % refers to the signal ratio; further: potency means the concentration at half of the fitted maximal effect)
Procedure, shortened: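 Following a 4 h settling period, AR-UAS-bla HEK293 cells were dosed with compounds for 16 h at 37C. A 2 h room-temperature incubation with LiveBLAzer B/G FRET substrate preceded the fluorescence measurement.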

[8] = molecular target: Androgen receptor (Homo sapiens) (UniProt P10275); test: qHTS assay to identify small molecule agonists of the androgen receptor (AR) signaling pathway using the MDA cell line (AID 743040; further: nearly all actives have a fitted effect of over 20% in size; further: potency means the concentration at half of the fitted maximal effect)
Procedure, shortened: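 Cell-based luciferase reporter: MDA-kb2, MMTV promoter (AR + GR response elements). 16 h compound exposure at 37C; ONE-Glo, 30 min RT, luminescence.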

[9] = molecular target: Androgen receptor (Homo sapiens) (UniProt P10275); test: qHTS assay to identify small molecule antagonists of the androgen receptor (AR) signaling pathway using the MDA cell line (AID 743042; further: nearly all actives have a fitted effect of over 55% in size)
Procedure, shortened: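 MDA-kb2 cells (human breast carcinoma, stably carrying an MMTV-luciferase reporter responsive to AR and GR) were plated at 3,000 cells/well and preincubated 5 hr at 37C, then given compound plus R1881 agonist for 16 h. ONE-Glo luminescence was read.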

[10] = qHTS assay to identify small molecule antagonists of the androgen receptor (AR) signaling pathway using the MDA cell line - cell viability counter screen (AID 743041; further: nearly all actives have a fitted effect of over 45% in size)
Procedure, shortened: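 In this qHTS counter assay, fluorescence intensity after CellTiter-Fluor addition indicated viability of MDA-kb2 AR-luc cells given compounds and R1881 for 16 h at 37C.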

Measured: Potency

COc1cc(Cc2cnc(N)nc2N)cc(OC)c1OC
inactive: [1] | [2] | [3] | [4] | [5]

CCc1cccc(C)c1N
not listed: [10]
inactive: all other assays above

c1ccc(OCCOc2ccccc2)cc1
inactive: [1] | [2] | [3] | [4] | [5]

CCCCCCOCCO
inactive: [1] | [2] | [3] | [4] | [5] | [10]

CC(c1cc2ccccc2s1)N(O)C(N)=O (stereo unspecified)
inactive: all assays above

CCCCCC(N)=O
inactive: [1] | [2] | [3] | [4] | [5]

OCCOCCOCCO
inactive: all assays above

CC1=CCC2CC1C2(C)C (stereo unspecified)
inactive: [1] | [2] | [3] | [4] | [5]

CCN(CC)CCCC(C)Nc1ccnc2cc(Cl)ccc12 (stereo unspecified)
active: [2] 21.1 µM | [3] 13.3 µM and 2.66 µM | [4] 18.8 µM
inactive: [1] | [5]

C[Si](O[Si](C)(C)C)O[Si](C)(C)C
inactive: all assays above

C[C@H]1C[C@@H]2[C@H]([C@@H](O)C[C@@]3(C)[C@H]2CC[C@]3(O)C(=O)CO)[C@@]2(C)C=CC(=O)C=C12
active: [7] 32.3 nM and 49 nM | [8] 50.7 nM and 38.6 nM
not listed: [6] | [10]
inactive: all other assays above

O=C(O)CCCC[C@@H]1SC[C@@H]2NC(=O)N[C@@H]21
inactive: [1] | [2] | [3] | [4] | [5]

C=C(C)C(=O)O[C@H]1C[C@@H]2CC[C@@]1(C)C2(C)C
inactive: [1] | [2] | [3] | [4] | [5]

Cc1cccc(O)c1
inactive: [1] | [2] | [3] | [4] | [5] | [10]

N[C@@H](Cc1cc(I)c(Oc2cc(I)c(O)c(I)c2)c(I)c1)C(=O)O
inactive: [1] | [2] | [3] | [4] | [5]

c1c[nH]cn1
inactive: [1] | [2] | [3] | [4] | [5]

CC(=O)c1ccccc1
inactive: [1] | [2] | [3] | [4] | [5]

CCCCCCCCCCCCCCCO
inactive: [1] | [2] | [3] | [4] | [5] | [10]

Cc1ccc(N(C)C)cc1
inactive: all assays above

O=C(O)[C@H](O)[C@@H](O)[C@H](O)[C@H](O)CO
inactive: [1] | [2] | [3] | [4] | [5] | [10]

O=C(O)c1ccc2c(c1)C(=O)OC2=O
inactive: all assays above

O=C(O)c1ccccc1C(c1ccc(O)cc1)c1ccc(O)cc1
inactive: all assays above

CCCCC(CC)COC(=O)C(C#N)=C(c1ccccc1)c1ccccc1 (stereo unspecified)
active: [2] 11.9 µM
inactive: [1] | [3] | [5] | [10]
13.3 µM (active) and inactive: [4]

Cc1occc(=O)c1O
inactive: [1] | [2] | [3] | [4] | [5] | [10]

CCCCCC/C(C=O)=C\c1ccccc1
inactive: [1] | [2] | [3] | [4] | [5] | [10]

CCCC(C)=O
inactive: [1] | [2] | [3] | [4] | [5] | [10]

O=S1(=O)CC=CC1
inactive: [1] | [2] | [3] | [4] | [5] | [10]
